Where a structure was tested more than once in an assay, its records may differ in their call. The source made the active and inactive calls. How the source made its calls: active means hit-call score of the fitted dose curve at least 0.9, where 1 is the maximum; inactive means score below 0.9.

Assay [1] is described as follows: BSK_BT_PBMCCytotoxicity: PBMC Cytotoxicity Assessment in the BioMAP Diversity Plus: BT Assay (AID 2284225).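 Further: PBMC viability measured by Alamar Blue dye reduction fluorescence.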 The conditions noted are these: primary human B cells with PBMC. The method in brief: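 PBMC (75,000/well) pretreated with compound 1 h, then activated with SEB and TSST-1 (20 ng/mL each final), incubated 90 h; Alamar Blue added 6 h, fluorescence read at 546/580 nm. Fitted relative to DMSO.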

Read-out in assay [2]: Secreted IgG (sIgG), gene 3500
In words: BSK_BT_sIgG: BioMAP Diversity Plus: BT Assay for Secreted IgG (sIgG) Biomarker Activity (AID 2284226). The note with it: primary human B cells with PBMC. The method in brief: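 Read-out: ELISA for secreted IgG after 24 h of chemical exposure in a B cell plus PBMC co-culture. Values reflect upward-direction fitting against DMSO negative controls.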

Assay [3] in a line: BSK_BT_Bcell_Proliferation: Viability Assessment in the BioMAP Diversity Plus: BT Assay for B cell Proliferation (AID 2284227). The note with it: primary human B cells with PBMC. The method in brief:
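Read-out is absorbance at 560 nm from sulforhodamine B staining of total protein, reflecting relative cell numbers in a human B cell and PBMC co-culture after 72 h of chemical exposure. Values were referenced to DMSO.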

Read-out in assay [4]: Interleukin 6 (IL6), IL6 (gene 3569)
In words: BSK_BT_xIL6: BioMAP Diversity Plus: BT Assay for Interleukin 6 (IL6) Biomarker Activity (AID 2284228). The conditions noted are these: primary human B cells with PBMC. The method in brief: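 Readout: secreted IL-6 via Luminex xMAP multiplex, 24 h post-dosing. System: primary human B cells co-cultured with PBMC. Signal change scored relative to DMSO vehicle, positive fitting direction.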

Read-out in assay [5]: Interleukin 17A (IL17A), IL17A (gene 3605)
In words: BSK_BT_xIL17A: BioMAP Diversity Plus: BT Assay for Interleukin 17A (IL17A) Biomarker Activity (AID 2284229). The conditions noted are these: primary human B cells with PBMC. The method in brief: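 Luminex xMAP readout of secreted IL-17A; human B cell + PBMC co-culture; 24 h post-dose; positive-direction fit vs DMSO negative control.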

Read-out in assay [6]: Tumor necrosis factor (Homo sapiens) (UniProt P01375)
In words: BSK_BT_xTNFa: BioMAP Diversity Plus: BT Assay for Tumor necrosis factor alpha (TNF-alpha) Biomarker Activity (AID 2284230). The note with it: primary human B cells with PBMC. The method in brief: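 Human primary co-culture of B cells and peripheral blood mononuclear cells; TNF-alpha in supernatant, 24 h post-dose, Luminex multiplex; DMSO = baseline.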

Read-out in assay [7]: Vascular cell adhesion molecule 1 (VCAM1), VCAM1 (gene 7412)
In words: BSK_MyoF_VCAM1: BioMAP Diversity Plus: MyoF Assay for Vascular cell adhesion molecule 1 (VCAM1) Biomarker Activity (AID 2284231). The conditions noted are these: primary human lung fibroblasts. In short, it runs like this:
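MyoF system, lung fibroblasts; 24 h post-dose; VCAM-1 by ELISA; gain-of-signal fit vs DMSO baseline.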

Sequence of Tumor necrosis factor (Homo sapiens) (P01375 whole entry, looked up): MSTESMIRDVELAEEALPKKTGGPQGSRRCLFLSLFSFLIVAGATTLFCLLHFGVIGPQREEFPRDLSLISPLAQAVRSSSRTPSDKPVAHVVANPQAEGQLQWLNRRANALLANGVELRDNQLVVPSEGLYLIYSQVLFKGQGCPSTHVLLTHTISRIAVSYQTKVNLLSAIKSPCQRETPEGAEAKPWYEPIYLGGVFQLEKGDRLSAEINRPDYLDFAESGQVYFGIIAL

Turning to `CC=C(C)C(C)=O`, the result in assay [1], in assay [2], in assay [3], in assay [4], in assay [5] and in assay [6] was inactive. Further, in assay [7], the result was inactive.
`CCc1cccc(C)c1N(C(=O)CS(=O)(=O)O)C(C)COC` (stereo not drawn): the result in assay [1], in assay [2], in assay [4], in assay [5], in assay [6] and in assay [7] was inactive.
As to `Nc1cccc(N)n1`, the outcome in assay [1], in assay [2], in assay [4], in assay [5], in assay [6] and in assay [7] was inactive.
Consider `O=C1CCCCCCCCCCC1`, for which the outcome in assay [1], in assay [2], in assay [3], in assay [4], in assay [5] and in assay [6] was inactive. The result in assay [7] was inactive.
As to `CCOC(=O)C1=NN(c2ccc(Cl)cc2Cl)C(C)(C(=O)OCC)C1` (stereo not drawn), the result in assay [1], in assay [3], in assay [4], in assay [5], in assay [6] and in assay [7] was inactive. In assay [2], the half-maximal activity concentration (AC50) (as a rule, the concentration at which the activity in the assay is half-maximal) is 20 µM (active).
For `CCN1CN(CC)CN(CC)C1`, the outcome in assay [1], in assay [2], in assay [3], in assay [4], in assay [5] and in assay [6] was inactive. Besides, in assay [7], the outcome was inactive.
With `Oc1c(Cl)cc(Cl)c(Cl)c1Cl`, the result in assay [1], in assay [4], in assay [5] and in assay [6] was inactive. Further, the AC50 in assay [2] was 33.5 µM (active); in assay [7], 11.6 µM (active).
In the case of `COC(OC)(C(=O)c1ccccc1)c1ccccc1`, the outcome in assay [1], in assay [2], in assay [4], in assay [5], in assay [6] and in assay [7] was inactive.
Take `CCOC(=O)C1=NOC(c2ccccc2)(c2ccccc2)C1`: the outcome in assay [1], in assay [5], in assay [6] and in assay [7] was inactive. The results for the AC50 in assay [2] and in assay [4] were 20 µM (active) and 6.05 µM (active), respectively.
`CC(c1cc(C(C)(C)C)cc(C(C)(C)C)c1O)c1cc(C(C)(C)C)cc(C(C)(C)C)c1O`: the half-maximal activity concentration (AC50) in assay [1] was 30.2 µM (active); in assay [2], 5.95 µM (active); in assay [4] it was 32.3 µM (active); in assay [5], 17.2 µM (active); in assay [6] it was 26.5 µM (active). Besides, the outcome in assay [7] was inactive.
On to `COc1ccc(C(=O)c2ccccc2)c(O)c1`, for which the result in assay [1], in assay [2], in assay [4], in assay [5], in assay [6] and in assay [7] was inactive.
For `CC1=CC=C(C(C)C)CC1`, the result in assay [1], in assay [4], in assay [5], in assay [6] and in assay [7] was inactive. The concentration at half-maximal activity (AC50) in assay [2] is 20 µM (active).
For the compound `Clc1cc(Cl)c(Cl)c(Cl)c1Cl`, the result in assay [1], in assay [2], in assay [3], in assay [4], in assay [5] and in assay [6] was inactive. For the same compound, the AC50 in assay [7] was 20 µM (active).
For `C=C(C)C(=O)OCCCCCCCCCCCC`, the result in assay [1], in assay [2], in assay [3], in assay [4], in assay [5] and in assay [6] was inactive. Also, in assay [7], the result was inactive.
As to `CCCCCCOC(=O)CCCCC(=O)OCCCCCC`, the result in assay [1], in assay [2], in assay [3], in assay [4], in assay [5] and in assay [6] was inactive. Also, in assay [7], the outcome was inactive.
Turning to `O=C(O)C(F)(F)C(F)(F)C(F)(F)C(F)(F)C(=O)O`, the result in assay [1], in assay [2], in assay [4], in assay [5], in assay [6] and in assay [7] was inactive. Besides, the AC50 in assay [6] is 2.64 µM (active).
In the case of `CC1(C)CC(O)CC(C)(C)N1[O]`, the outcome in assay [1], in assay [2], in assay [4], in assay [5], in assay [6] and in assay [7] was inactive.
Regarding `CC(C)[N+](C)(CCOC(=O)C1c2ccccc2Oc2ccccc21)C(C)C`, the result in assay [1], in assay [2], in assay [4], in assay [5], in assay [6] and in assay [7] was inactive.
Regarding `C=CC(=O)NCOCCCC`, the outcome in assay [1], in assay [2], in assay [4], in assay [5], in assay [6] and in assay [7] was inactive.
Turning to `CCC1(C)C(=O)N(Cl)C(=O)N1Cl` (stereo not drawn), the outcome in assay [1], in assay [2], in assay [4], in assay [5], in assay [6] and in assay [7] was inactive.
Take `CCCCCC1=CCCC1=O`: the outcome in assay [1], in assay [4], in assay [5], in assay [6] and in assay [7] was inactive. In addition, the AC50 in assay [2] was 20 µM (active).
As for `C=CC(=O)NC(C)(C)C`, the outcome in assay [1], in assay [2], in assay [4], in assay [5], in assay [6] and in assay [7] was inactive.
In the case of `c1ccc2sc(SSN3CCOCC3)nc2c1`, the half-maximal activity concentration (AC50) in assay [1] is 13.2 µM (active); in assay [2], 8.43 µM (active); in assay [4] it was 13.3 µM (active); in assay [5], 20 µM (active); in assay [6], 24.3 µM (active); in assay [7], 30.4 µM (active).
Regarding `CCCCCCCCC(CO)CCCCCC` (stereo not drawn), the result in assay [1], in assay [3], in assay [5], in assay [6] and in assay [7] was inactive. In addition, the values for the AC50 in assay [2] and in assay [4] were 33.7 µM (active) and 30.2 µM (active), respectively.
